What follows are compounds tested against Solute carrier family 2, facilitated glucose transporter member 1 (Homo sapiens) (UniProt P11166) (assay: ST_JUDE_LEISH: Cytotoxicity at 2uM final concentration against transgenic Leishmania Mexicana promastigotes LmGLUT1 that are glucose transport deficient and complemented with the human glucose transporter GLUT1. Activity is measured by DNA content using SYBR green in vitro).
Assay type: functional

Solute carrier family 2, facilitated glucose transporter member 1 (Homo sapiens), sequence (P11166 whole entry): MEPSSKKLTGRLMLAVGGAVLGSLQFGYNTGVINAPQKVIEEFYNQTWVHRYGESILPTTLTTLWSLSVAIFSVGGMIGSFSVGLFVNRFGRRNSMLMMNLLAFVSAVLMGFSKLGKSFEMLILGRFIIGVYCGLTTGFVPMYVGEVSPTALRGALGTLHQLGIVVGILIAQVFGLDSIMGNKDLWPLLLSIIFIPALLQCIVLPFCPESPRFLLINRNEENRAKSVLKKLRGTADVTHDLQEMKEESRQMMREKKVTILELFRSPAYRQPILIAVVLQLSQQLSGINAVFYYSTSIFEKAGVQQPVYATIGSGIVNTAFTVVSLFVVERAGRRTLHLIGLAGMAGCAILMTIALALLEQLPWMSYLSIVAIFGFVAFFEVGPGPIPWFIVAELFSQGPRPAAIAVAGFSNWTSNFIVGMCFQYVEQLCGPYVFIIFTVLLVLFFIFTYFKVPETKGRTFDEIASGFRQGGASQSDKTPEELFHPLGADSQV

Row | Compound | inhibition [%]
1 | O=C(/C=C/c1ccc(Cl)c(Cl)c1)NCCCCN1CCC(c2c[nH]c3ccccc23)CC1 | -2.39
2 | O=C(NCCN1CCCC1)c1cccc(-c2ccc(-c3nc4cc(F)ccc4[nH]3)cc2)c1 | -0.09
3 | CC1(C)N=C(N)N=C(N)N1OCc1cc(Cl)c(CON2C(N)=NC(N)=NC2(C)C)cc1Cl | 0.92
4 | CC(C)CCCC(C)(C)NC[C@@H](O)[C@H](Cc1ccccc1)NC(=O)c1cc(NC(C)C)cc(N2CCCCS2(=O)=O)c1 | -0.83
5 | N=C(N)Nc1ccc(OCCCCCOc2ccc(NC(=N)N)cc2)cc1 | 13.7
6 | Cc1cc(OCCCN2CCC(NS(=O)(=O)c3cc(Br)c(Cl)s3)CC2)c2ccccc2n1 | -1.11
7 | CN1CCN(c2cc3c(cc2Cl)CCN3C(=O)Cc2ccc(Cl)c(NC(=O)Nc3cccc(C#N)c3)c2)CC1 | -0.57
8 | Cc1cc(C2CCN(CCCCNC(=O)c3ccc(NC(=O)c4ccc(Cl)cc4)cc3)CC2)c(C)cc1OC(C)C | -1.59
9 | O=C(Nc1ccc(Cl)c(Cl)c1)N[C@H]1CCN(CCCCCNC(=O)C2CC2c2ccc(Cl)c(Cl)c2)C1 (stereo not given in full) | 12.3
10 | COc1ccc2ncc(F)c(CCN3C[C@H](CNCc4cc(C#N)c5c(c4)OCCO5)[C@H](O)C3)c2n1 | 7.97
11 | Cc1cccc(C(O)CNc2ccnc(Nc3cccc(-c4csc(C)n4)c3)n2)c1 (stereo not given) | 3.68
12 | COc1ccc(C(=O)N2CCC(CN3CCOC(c4ccccc4)(c4ccccc4)C3)CC2)cc1 | 0.77
13 | SC(=Nc1ccc(Cl)c(Cl)c1)NN=Cc1ccccn1 | 1.55
14 | COc1ccc(-c2cccc(NC(=O)c3ccc(F)cc3)c2)cc1CNC(C)C | 1.85
15 | COc1ccc2nccc([C@@H](O)CN3CCC(NCc4ccc5cccc(O)c5n4)CC3)c2c1 | 7.73
16 | c1ccc2c(c1)ncc1c3ccccc3[nH]c21 | 7.76
17 | Nc1nc(N)c2c(Cl)c(CNc3cccc(C(=O)O)c3)ccc2n1 | 3.95
18 | COc1ccc(Cn2c(SCc3ccc(C)cc3)nc3cc(OC)c(OC)cc3c2=N)cc1Cl | -0.1
19 | COc1ccc(CNCc2ccccc2)cc1-c1ccc(S(=O)(=O)NCCN2CCCC2)cc1 | 2.89
20 | O=C(NC1CC1)c1ccc(Cn2c(SCc3cccc([N+](=O)[O-])c3)nc3ccccc3c2=O)cc1 | 1.19

Row | Compound | inhibition [%]
21 | O=C(Nc1ccc(Oc2ccccc2)cc1)N(Cc1ccc(-c2cccc(CN3CCNCC3)c2)cc1)C1CCN(Cc2ccccc2)CC1 | 3.46
22 | CC1CCN(CC[C@H]2CCCN2S(=O)(=O)c2cccc(NC(=O)c3cc4ccccc4s3)c2)CC1 | 4.95
23 | COc1cc(Cc2cnc(N)nc2N)cc(OCC(C)(C)C(=O)O)c1OC | -1.6
24 | CCc1ccc(NC(=O)c2ccc(CN3CCCN(Cc4cccc(C)c4)CC3)cc2)cc1 | 7.45
25 | N#Cc1cccc(C(=O)NC2CCN(CCCCCNC(=O)/C=C/c3ccc(Cl)c(Cl)c3)CC2)c1 | 5.7
26 | COc1ccc(CN2CCC(CNCCc3ccccc3Oc3ccccc3)CC2)cc1 | -1.06
27 | c1ccc(CCNc2nc(NCC(c3ccccc3)c3ccccc3)c3nc[nH]c3n2)cc1 | 4.2
28 | O=c1c(Br)ccccc1Br | 1.2
29 | COCC(C)n1c(SCC(=O)Nc2cc(C(F)(F)F)ccc2Cl)nc2ccccc2c1=O (stereo not given) | 6.25
30 | Cc1nc(N)nc(N)c1-c1cc(Cl)c(Cl)c(Cl)c1 | 0.4
31 | Cc1cc(C)c(NC(=O)N[C@H]2CCN(CCCCCNC(=O)/C=C/c3ccc(Cl)c(Cl)c3)C2)c(C)c1 | -0.8
32 | Nc1ccc(-c2ccc(NC(=O)Nc3ccccc3)cc2)cn1 | 2.95
33 | O=C(NC1CCN(Cc2ccccc2)CC1)c1ccc(-c2nc3cc(Cl)c(F)cc3[nH]2)cc1 | 1.14
34 | Fc1ccc(C=NN=c2cc[nH]c3ccccc23)cc1 | 11.7
35 | N=C(N)c1ccc2[nH]c(SCc3ccccc3)nc2c1 | 1.18
36 | O=C(NCCN1CCCC1)c1cccc(-c2ccc(-c3nc4ccccc4[nH]3)cc2)c1 | 3.79
37 | O=C(Nc1cc(Cl)c(Cl)cc1NC(=O)c1cccc(-c2ccccc2)c1O)c1cccc(-c2ccccc2)c1O | 5.1
38 | COc1ccc2ncc(F)c(CCN3CC(O)C(CNCc4ccc(F)cc4)C3)c2n1 (stereo not given) | 3.37
39 | COc1ccc2ncc(F)c(CCN3C[C@H](CNCc4cc(F)c5c(c4)NC(=O)CO5)[C@H](O)C3)c2n1 | 3.52
40 | COc1ccc2c(c1)CC(NCc1ccc(-c3ccc4nc[nH]c4c3)cc1)C2 (stereo not given) | 4.22

— ChEMBL document CHEMBL3433997, “St. Jude Leishmania screening dataset” (2016)
